# Data reported in paper PMC5540273 (PLoS ONE, 2017).
# Several values for one entry are separate records, joined by “and”; a condition that tells them apart may be missing. Identical values can stand only once. Like-named read-outs stand apart in the source and are kept apart here.
# What was measured:
# YANK3 = tested on: T1, YANK3; conditions: concentration: 1 μM, replicates: in singlicate, n = 1
# T1 construct: gene STK32C
# YES = tested on: T2, YES; conditions: concentration: 1 μM, replicates: in singlicate, n = 1
# T2 construct: gene YES1
# YSK1 = tested on: T3, YSK1; conditions: concentration: 1 μM, replicates: in singlicate, n = 1
# T3 construct: gene STK25
# YSK4 = tested on: T4, YSK4; conditions: concentration: 1 μM, replicates: in singlicate, n = 1
# T4 construct: gene MAP3K19
# ZAK = conditions: concentration: 1 μM, replicates: in singlicate, n = 1
# ZAP70 = conditions: concentration: 1 μM, replicates: in singlicate; n = 1
# p38-alpha = tested on: T5, p38-alpha; conditions: concentration: 1 μM, replicates: in singlicate, n = 1
# T5 construct: gene MAPK14
# p38-beta = tested on: T6, p38-beta; conditions: concentration: 1 μM, replicates: in singlicate; n = 1
# T6 construct: gene MAPK11
# p38-delta = conditions: concentration: 1 μM, replicates: in singlicate, n = 1
# p38-gamma = tested on: T7, p38-gamma; conditions: concentration: 1 μM, replicates: in singlicate, n = 1
# T7 construct: gene MAPK12
# 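Also: KINOMEscan kinase panel screen.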
Structure (SMILES),%Inh (YANK3) [%],%Inh (YES) [%],%Inh (YSK1) [%],%Inh (YSK4) [%],%Inh (ZAK) [%],%Inh (ZAP70) [%],%Inh (p38-alpha) [%],%Inh (p38-beta) [%],%Inh (p38-delta) [%],%Inh (p38-gamma) [%],%Inh (YANK3; 1 µM),%Inh (YES; 1 µM),%Inh (YSK1; 1 µM),%Inh (YSK4; 1 µM),%Inh (ZAK; 1 µM),%Inh (p38-alpha; 1 µM),%Inh (p38-delta; 1 µM),%Inh (p38-gamma; 1 µM)
C[C@@H](Oc1cc(-n2cnc3ccc(NC(=O)NC(C)(C)C)cc32)sc1C(N)=O)c1ccccc1Cl [GSK346294],12,3,0,3,0,6,32,0,30,2,–,–,–,–,–,–,–,–
O=c1cc(N2CCOCC2)nc2n(Cc3cccc(C(F)(F)F)c3)ccn12 [GSK2297543],0,9,0,0,8,0,0,0,21,11,–,–,–,–,–,–,–,–
NCCNS(=O)(=O)c1ccc(-c2ccnc3[nH]ccc23)cc1 [GSK977617],–,–,–,–,–,0,–,0,–,–,8% and 0%,11% and 0%,32% and 25%,98.1% and 97.3%,18% and 0%,0% and 8%,65% and 49%,29% and 55%
Fc1ccc(-c2ncn(CCCN3CCOCC3)c2-c2ccccn2)cc1 [SB-211742],0,0,0,0,0,3,2,0,2,23,–,–,–,–,–,–,–,–
Cc1c2ccc(N(C)c3ccnc(Nc4cccc(S(N)(=O)=O)c4)n3)cc2nn1Cc1ccccc1.Cl.Cl [GW787226],0,50,24,25,17,0,0,2,0,35,–,–,–,–,–,–,–,–
